# Experimental data reported in publication PMC7862700, “An all-to-all approach to the identification of sequence-specific readers for epigenetic DNA modifications on cytosine”.
# Assays:
# Assay in all cases: DAPPL (digital affinity profiling via proximity ligation, sequencing); 10 mM Tris-HCl pH 7.5, 50 mM NaCl, 1 mM DTT, 4% glycerol, room temperature, 30 min; GST-TFs on glutathione beads, 16-mer random dsDNA library, 0.1% formaldehyde crosslink after washing; high values mean tight binding
# FEV = biological target: T1, FEV (Homo sapiens, UniProt Q99581 1-238); conditions: protein: recombinant; tags: N-terminal GST; dsDNA, one strand shown
# T1 sequence: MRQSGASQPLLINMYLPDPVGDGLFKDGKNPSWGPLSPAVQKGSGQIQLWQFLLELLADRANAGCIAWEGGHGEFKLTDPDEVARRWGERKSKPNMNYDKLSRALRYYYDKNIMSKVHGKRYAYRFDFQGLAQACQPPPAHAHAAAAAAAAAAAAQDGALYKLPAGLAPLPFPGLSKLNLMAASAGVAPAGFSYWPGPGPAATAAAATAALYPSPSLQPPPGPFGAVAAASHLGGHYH
# How it was run: (§1)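 Binding signal is each hexamer's read frequency for a factor divided by its frequency in the tag-only sample. The factors were GST-fused human transcription factors from yeast, captured on glutathione beads, DNA-barcoded and pooled with that sample. Pools were incubated with 200 nmole of a random double-stranded 16-mer DNA library in Tris/NaCl/DTT/glycerol buffer at room temperature for 30 min, then washed, crosslinked with 0.1% formaldehyde, proximity-ligated with BsaI/T4 ligase (1 h, 37 °C), PCR-amplified and sequenced on an Illumina NextSeq500.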
# ETV5 = ETV5 (Homo sapiens, UniProt P41161 1-510); conditions: protein: recombinant; tags: N-terminal GST; dsDNA, one strand shown
# Chain of ETV5 (P41161 whole entry): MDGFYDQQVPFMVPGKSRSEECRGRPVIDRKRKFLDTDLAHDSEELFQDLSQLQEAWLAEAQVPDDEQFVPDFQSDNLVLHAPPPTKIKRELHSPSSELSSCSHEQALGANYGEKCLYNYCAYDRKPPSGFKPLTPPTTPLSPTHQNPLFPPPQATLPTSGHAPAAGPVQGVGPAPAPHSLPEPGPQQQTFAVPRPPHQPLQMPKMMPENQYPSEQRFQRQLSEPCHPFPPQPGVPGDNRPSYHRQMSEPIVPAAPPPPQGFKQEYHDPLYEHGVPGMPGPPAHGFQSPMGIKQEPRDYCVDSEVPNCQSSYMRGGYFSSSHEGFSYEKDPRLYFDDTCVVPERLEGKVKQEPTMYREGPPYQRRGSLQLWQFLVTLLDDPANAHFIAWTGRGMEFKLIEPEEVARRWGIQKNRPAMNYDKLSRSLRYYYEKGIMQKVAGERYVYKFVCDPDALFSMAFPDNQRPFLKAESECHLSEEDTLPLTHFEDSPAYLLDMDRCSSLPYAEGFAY
# How it was run: as §1
# HSF1 = HSF1 (Homo sapiens, UniProt Q00613 1-529); conditions: protein: recombinant; tags: N-terminal GST; chain copies: 3; dsDNA, one strand shown
# Chain of HSF1 (Q00613 whole entry): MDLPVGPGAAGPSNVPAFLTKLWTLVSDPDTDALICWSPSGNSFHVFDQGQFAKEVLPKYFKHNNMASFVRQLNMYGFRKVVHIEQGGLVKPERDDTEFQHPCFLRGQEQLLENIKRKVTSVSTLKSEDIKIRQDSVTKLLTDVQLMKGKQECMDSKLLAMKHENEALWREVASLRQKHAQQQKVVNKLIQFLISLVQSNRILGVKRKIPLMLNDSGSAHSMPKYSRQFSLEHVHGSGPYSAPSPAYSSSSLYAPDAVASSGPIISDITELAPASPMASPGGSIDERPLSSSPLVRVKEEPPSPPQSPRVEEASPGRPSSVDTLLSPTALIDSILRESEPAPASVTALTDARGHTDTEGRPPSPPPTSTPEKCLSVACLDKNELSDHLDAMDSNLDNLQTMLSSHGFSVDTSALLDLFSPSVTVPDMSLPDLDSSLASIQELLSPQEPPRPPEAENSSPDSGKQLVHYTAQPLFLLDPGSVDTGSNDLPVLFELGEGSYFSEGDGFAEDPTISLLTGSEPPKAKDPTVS
# How it was run: as §1
# ELF4 = ELF4 (Homo sapiens, UniProt Q99607 1-663); conditions: protein: recombinant; tags: N-terminal GST; dsDNA, one strand shown
# Chain of ELF4 (Q99607 whole entry): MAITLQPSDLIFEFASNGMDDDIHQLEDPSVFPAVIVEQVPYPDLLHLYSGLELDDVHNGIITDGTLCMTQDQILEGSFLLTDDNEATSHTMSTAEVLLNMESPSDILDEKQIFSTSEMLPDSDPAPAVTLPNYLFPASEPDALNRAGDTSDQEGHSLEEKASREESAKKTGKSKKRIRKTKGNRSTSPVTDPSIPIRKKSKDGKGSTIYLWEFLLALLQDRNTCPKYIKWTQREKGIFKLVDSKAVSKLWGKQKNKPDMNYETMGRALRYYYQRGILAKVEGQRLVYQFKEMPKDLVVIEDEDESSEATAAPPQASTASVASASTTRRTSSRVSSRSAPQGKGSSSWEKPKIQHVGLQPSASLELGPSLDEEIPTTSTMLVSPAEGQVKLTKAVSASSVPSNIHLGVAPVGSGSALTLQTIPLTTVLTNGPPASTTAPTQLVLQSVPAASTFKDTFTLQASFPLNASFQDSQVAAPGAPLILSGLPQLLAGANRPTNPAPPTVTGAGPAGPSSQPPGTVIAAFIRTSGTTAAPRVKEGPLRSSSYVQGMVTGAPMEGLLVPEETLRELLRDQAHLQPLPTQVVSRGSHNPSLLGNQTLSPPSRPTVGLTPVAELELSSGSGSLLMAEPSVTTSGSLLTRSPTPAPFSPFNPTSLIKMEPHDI
# How it was run: as §1
# ELK4 = biological target: T2, ELK4 (Homo sapiens, UniProt P28324-2 1-405); conditions: protein: recombinant; tags: N-terminal GST; dsDNA, one strand shown
# T2 sequence: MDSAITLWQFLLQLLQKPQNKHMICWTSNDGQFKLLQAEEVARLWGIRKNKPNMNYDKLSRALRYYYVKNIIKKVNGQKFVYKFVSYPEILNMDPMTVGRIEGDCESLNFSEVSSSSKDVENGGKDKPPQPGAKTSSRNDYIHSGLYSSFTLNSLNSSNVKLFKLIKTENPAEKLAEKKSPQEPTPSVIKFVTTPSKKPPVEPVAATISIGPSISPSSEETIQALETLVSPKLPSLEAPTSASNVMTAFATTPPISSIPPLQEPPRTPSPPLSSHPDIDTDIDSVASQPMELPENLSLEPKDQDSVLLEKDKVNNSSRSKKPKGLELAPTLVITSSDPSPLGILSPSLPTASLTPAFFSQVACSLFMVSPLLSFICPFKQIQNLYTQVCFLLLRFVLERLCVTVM
# How it was run: as §1
# ETV2 = biological target: T3, ETV2 (Homo sapiens, UniProt O00321 1-342); conditions: protein: recombinant; tags: N-terminal GST; dsDNA, one strand shown
# T3 sequence: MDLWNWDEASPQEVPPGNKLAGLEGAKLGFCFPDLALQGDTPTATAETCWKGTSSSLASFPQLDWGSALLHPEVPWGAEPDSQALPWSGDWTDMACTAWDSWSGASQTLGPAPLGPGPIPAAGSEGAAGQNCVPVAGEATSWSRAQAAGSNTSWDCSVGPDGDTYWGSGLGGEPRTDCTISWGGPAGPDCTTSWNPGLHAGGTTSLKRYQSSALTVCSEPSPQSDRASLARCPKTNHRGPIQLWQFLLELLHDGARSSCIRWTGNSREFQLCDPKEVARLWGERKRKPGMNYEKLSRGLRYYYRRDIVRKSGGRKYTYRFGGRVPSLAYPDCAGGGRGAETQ
# How it was run: as §1
# ELF3 = biological target: T4, ELF3 (Homo sapiens, UniProt P78545 1-371); conditions: protein: recombinant; tags: N-terminal GST; dsDNA, one strand shown
# T4 sequence: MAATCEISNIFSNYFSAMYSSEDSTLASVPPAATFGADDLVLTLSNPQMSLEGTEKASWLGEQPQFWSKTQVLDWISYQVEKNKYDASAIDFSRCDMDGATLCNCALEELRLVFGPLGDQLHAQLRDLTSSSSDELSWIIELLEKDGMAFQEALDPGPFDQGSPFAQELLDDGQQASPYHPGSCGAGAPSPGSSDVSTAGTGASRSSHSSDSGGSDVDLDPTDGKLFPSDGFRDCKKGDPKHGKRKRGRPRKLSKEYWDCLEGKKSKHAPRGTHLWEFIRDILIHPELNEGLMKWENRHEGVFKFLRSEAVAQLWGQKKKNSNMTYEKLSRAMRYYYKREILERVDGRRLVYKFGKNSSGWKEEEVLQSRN
# How it was run: as §1
# ETV1 = ETV1 (Homo sapiens, UniProt P50549 1-477); conditions: protein: recombinant; tags: N-terminal GST; dsDNA, one strand shown
# Chain of ETV1 (P50549 whole entry): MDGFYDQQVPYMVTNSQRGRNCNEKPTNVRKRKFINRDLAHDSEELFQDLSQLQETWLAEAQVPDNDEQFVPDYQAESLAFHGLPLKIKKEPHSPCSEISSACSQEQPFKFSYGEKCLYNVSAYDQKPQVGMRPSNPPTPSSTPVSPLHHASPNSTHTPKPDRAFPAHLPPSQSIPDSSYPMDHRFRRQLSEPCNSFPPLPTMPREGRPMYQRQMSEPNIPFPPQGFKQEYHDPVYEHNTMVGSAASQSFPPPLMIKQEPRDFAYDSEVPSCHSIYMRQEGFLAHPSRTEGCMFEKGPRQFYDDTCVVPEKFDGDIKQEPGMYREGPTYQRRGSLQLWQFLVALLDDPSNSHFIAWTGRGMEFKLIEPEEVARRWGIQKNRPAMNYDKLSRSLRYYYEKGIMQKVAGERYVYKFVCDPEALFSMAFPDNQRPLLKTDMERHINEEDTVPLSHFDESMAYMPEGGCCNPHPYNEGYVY
# How it was run: as §1
# ETV3L = biological target: T5, ETV3L (Homo sapiens, UniProt Q6ZN32 1-361); conditions: protein: recombinant; tags: N-terminal GST; dsDNA, one strand shown
# T5 sequence: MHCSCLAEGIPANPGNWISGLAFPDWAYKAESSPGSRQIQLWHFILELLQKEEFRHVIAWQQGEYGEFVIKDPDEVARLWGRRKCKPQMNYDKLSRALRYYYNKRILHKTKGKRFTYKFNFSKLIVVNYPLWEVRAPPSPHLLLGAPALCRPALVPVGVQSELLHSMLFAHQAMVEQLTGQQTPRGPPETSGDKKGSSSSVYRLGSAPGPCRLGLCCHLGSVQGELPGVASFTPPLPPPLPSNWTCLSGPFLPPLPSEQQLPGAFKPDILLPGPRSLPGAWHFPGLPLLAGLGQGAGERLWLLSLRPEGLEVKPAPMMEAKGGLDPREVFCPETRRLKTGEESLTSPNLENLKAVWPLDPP
# How it was run: as §1
# ETS2 = biological target: T6, ETS2 (Homo sapiens, UniProt P15036 1-469); conditions: protein: recombinant; tags: N-terminal GST; dsDNA, one strand shown
# T6 sequence: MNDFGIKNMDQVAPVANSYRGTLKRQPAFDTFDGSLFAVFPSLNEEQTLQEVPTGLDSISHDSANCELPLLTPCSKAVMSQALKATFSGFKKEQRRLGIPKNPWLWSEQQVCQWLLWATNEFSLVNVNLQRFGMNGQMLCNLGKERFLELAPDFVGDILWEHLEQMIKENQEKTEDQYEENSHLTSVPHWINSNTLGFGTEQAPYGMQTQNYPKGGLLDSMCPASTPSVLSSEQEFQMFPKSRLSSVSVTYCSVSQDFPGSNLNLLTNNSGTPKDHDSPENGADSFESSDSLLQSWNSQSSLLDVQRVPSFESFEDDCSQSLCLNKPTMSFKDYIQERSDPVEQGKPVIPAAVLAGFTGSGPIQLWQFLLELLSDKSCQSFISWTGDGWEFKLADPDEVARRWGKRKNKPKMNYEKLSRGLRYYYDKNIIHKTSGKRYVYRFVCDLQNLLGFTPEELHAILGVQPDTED
# How it was run: as §1
# ELF5 = biological target: T7, ELF5 (Homo sapiens, UniProt Q9UKW6-2 1-255); conditions: protein: recombinant; tags: N-terminal GST; dsDNA, one strand shown
# T7 sequence: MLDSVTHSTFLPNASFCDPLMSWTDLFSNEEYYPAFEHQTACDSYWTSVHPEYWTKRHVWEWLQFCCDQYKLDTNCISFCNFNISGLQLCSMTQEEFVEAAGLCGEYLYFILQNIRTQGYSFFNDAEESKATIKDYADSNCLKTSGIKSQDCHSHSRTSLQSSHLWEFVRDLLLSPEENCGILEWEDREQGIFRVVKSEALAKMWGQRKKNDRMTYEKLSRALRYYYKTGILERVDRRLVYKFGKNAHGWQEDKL
# How it was run: as §1
# ETV6 = ETV6 (Homo sapiens, UniProt P41212 1-452); conditions: protein: recombinant; tags: N-terminal GST; dsDNA, one strand shown
# Chain of ETV6 (P41212 whole entry): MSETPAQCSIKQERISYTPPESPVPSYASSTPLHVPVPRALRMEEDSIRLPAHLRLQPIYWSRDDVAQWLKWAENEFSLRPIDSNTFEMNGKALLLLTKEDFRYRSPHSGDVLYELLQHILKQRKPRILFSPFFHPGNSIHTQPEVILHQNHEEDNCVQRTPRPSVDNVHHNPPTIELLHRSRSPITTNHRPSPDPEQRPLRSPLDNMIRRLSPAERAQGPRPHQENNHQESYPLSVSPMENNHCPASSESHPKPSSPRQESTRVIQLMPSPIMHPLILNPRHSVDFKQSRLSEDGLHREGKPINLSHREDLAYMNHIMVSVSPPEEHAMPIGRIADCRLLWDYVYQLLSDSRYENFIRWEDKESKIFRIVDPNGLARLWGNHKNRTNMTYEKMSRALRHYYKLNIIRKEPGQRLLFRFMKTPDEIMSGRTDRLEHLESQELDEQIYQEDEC
# How it was run: as §1
# CRX = CRX (Homo sapiens, UniProt O43186 1-299); conditions: protein: recombinant; tags: N-terminal GST; dsDNA, one strand shown
# Chain of CRX (O43186 whole entry): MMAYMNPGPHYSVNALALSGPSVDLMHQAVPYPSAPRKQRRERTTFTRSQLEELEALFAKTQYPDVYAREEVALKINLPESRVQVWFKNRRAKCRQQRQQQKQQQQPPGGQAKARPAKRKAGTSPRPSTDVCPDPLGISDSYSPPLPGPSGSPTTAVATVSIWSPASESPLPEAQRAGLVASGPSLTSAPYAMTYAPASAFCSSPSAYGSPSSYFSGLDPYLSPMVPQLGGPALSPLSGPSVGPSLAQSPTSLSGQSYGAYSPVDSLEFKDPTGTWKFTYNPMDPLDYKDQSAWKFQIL
# How it was run: as §1
# ERF = biological target: T8, ERF (Homo sapiens, UniProt P50548 1-548); conditions: protein: recombinant; tags: N-terminal GST; dsDNA, one strand shown
# T8 sequence: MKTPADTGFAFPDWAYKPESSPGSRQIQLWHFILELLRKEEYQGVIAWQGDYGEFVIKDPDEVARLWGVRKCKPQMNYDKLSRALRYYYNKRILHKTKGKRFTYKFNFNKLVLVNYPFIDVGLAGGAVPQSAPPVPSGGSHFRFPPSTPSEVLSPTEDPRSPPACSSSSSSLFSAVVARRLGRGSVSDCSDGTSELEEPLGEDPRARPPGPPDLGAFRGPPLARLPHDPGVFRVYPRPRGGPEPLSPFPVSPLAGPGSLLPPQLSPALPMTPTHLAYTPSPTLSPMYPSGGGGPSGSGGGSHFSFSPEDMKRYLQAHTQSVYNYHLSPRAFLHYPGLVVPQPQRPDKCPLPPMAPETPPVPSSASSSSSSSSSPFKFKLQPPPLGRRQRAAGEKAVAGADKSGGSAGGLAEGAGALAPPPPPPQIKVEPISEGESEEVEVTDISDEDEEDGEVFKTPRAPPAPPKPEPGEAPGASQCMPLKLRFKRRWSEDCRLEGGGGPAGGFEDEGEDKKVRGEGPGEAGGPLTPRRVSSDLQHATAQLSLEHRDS
# How it was run: as §1
# ETV7 = biological target: T9, ETV7 (Homo sapiens, UniProt Q9Y603 1-341); conditions: protein: recombinant; tags: N-terminal GST; dsDNA, one strand shown
# T9 sequence: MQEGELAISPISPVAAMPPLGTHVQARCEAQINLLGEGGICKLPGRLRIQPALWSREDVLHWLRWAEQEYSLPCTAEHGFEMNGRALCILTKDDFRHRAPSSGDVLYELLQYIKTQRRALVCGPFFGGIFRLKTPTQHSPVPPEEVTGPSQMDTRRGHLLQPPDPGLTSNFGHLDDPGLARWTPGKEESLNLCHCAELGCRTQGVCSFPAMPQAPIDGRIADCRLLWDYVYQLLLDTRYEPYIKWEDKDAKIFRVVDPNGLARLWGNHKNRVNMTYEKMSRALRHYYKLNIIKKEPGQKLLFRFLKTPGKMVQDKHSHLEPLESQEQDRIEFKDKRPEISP
# How it was run: as §1
# ETV3 = biological target: T10, ETV3 (Homo sapiens, UniProt P41162-2 1-143); conditions: protein: recombinant; tags: N-terminal GST; dsDNA, one strand shown
# T10 sequence: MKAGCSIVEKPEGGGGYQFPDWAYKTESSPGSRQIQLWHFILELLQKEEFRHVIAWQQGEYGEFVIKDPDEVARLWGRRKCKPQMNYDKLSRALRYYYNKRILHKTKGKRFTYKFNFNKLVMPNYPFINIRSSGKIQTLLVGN
# How it was run: as §1
Sequence,binding signal (FEV),binding signal (ETV5),binding signal (HSF1),binding signal (ELF4),binding signal (ELK4),binding signal (ETV2),binding signal (ELF3),binding signal (ETV1),binding signal (ETV3L),binding signal (ETS2),binding signal (ELF5),binding signal (ETV6),binding signal (CRX),binding signal (ERF),binding signal (ETV7),binding signal (ETV3)
AGACCT,"1.04 fold enrichment (6-mer frequency, TF over GST control)","1.04 fold enrichment (6-mer frequency, TF over GST control)","1.02 fold enrichment (6-mer frequency, TF over GST control)","1.12 fold enrichment (6-mer frequency, TF over GST control)","1.07 fold enrichment (6-mer frequency, TF over GST control)","1.2 fold enrichment (6-mer frequency, TF over GST control)","1.08 fold enrichment (6-mer frequency, TF over GST control)","1.04 fold enrichment (6-mer frequency, TF over GST control)","1.07 fold enrichment (6-mer frequency, TF over GST control)","1.01 fold enrichment (6-mer frequency, TF over GST control)","1.05 fold enrichment (6-mer frequency, TF over GST control)","1.11 fold enrichment (6-mer frequency, TF over GST control)",,,,
ATCGCA,"1.01 fold enrichment (6-mer frequency, TF over GST control)","1 fold enrichment (6-mer frequency, TF over GST control)","1.03 fold enrichment (6-mer frequency, TF over GST control)","1.12 fold enrichment (6-mer frequency, TF over GST control)","1.06 fold enrichment (6-mer frequency, TF over GST control)",,,"1.06 fold enrichment (6-mer frequency, TF over GST control)","1 fold enrichment (6-mer frequency, TF over GST control)","1.02 fold enrichment (6-mer frequency, TF over GST control)",,,"1.17 fold enrichment (6-mer frequency, TF over GST control)","1.06 fold enrichment (6-mer frequency, TF over GST control)","1.03 fold enrichment (6-mer frequency, TF over GST control)","1.03 fold enrichment (6-mer frequency, TF over GST control)"
